# Pf growth 48h = P. falciparum growth inhibition at 48 hours (one generation) | 5.9% of 310,000 active | P. falciparum luciferase growth in erythrocytes, 48 h | AID 504832 | Potency, µM (series often up to 28.7 µM), hits mostly inhibitors; active = well fitted inhibition curve with a large enough effect; inconclusive = small, poorly fitted or top-dose-only effect, or another doubt; inactive = no such curve, though single readings can be large or run the other way
#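 Firefly luciferase activity from engineered P. falciparum reports growth; inhibitors lower the luminescent signal. Cultures contained 2% hematocrit erythrocytes at 0.1% final parasitemia.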
# SARS PLP yeast = inhibitors of SARS-CoV papain-like protease in yeast. Potency, µM (titrated, usually from 32.9 µM), usual class: activators. AID 485353. 0.19% of 330,000 active. S. cerevisiae expressing SARS-CoV PLpro, growth rescue; also: nearly all actives have a fitted effect of over 55% in size
# Cycloheximide cs = counter-screen for Shiga toxin inhibitors: cycloheximide protein synthesis inhibition; cell reporter, cycloheximide protein synthesis inhibition counterscreen; max response, %; 12% of 300,000 active; in the data active = max response mostly above about 13%, no sharp cut-off; inactive = mostly below about 14%; also: read at 38.3 µM for the half of the compounds with a filed dose
# Pf growth 96h = P. falciparum growth inhibition at 96 hours; P. falciparum luciferase reporter growth, 96 h; Potency, µM (top dose mostly 28.7 µM), most hits filed as inhibitors; 6.9% of 320,000 active; AID 504834; active = well fitted inhibition curve with a large enough effect; inconclusive = small, poorly fitted or top-dose-only effect, or another doubt; inactive = no such curve, though single readings can be large or run the other way
#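 Erythrocytes infected with luciferase-expressing P. falciparum were dispensed at 2% hematocrit and 0.05% parasitemia (final), then incubated with compounds 96 hours at 37 C in 5% CO2. Luminescence after detection reagent addition reported growth.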
# NS1 function inh = inhibitors of influenza NS1 protein function; Potency, µM (doses to about 46.1 µM); 0.4% of 270,000 active; AID 2326; also: actives are rising curves; nearly all actives have a fitted effect of over 50% in size
#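 Compounds were scored for reversing the slow growth caused by influenza A NS1 in S. cerevisiae, measured by optical density at 600 nm. Assay medium contained 2% galactose at pH 6.0; NS1-free yeast of the same strain were the positive control.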
# Shiga toxin inh = blocks Shiga toxin action in Vero cells | inhibition, % at 38.7 µM | Vero cells, Shiga toxin protein synthesis inhibition reporter | 9.2% of 290,000 active; in the data active = inhibition mostly above about 28%, no sharp cut-off; inactive = mostly below about 43%
# Numbers stand for hits; – = inactive; ? = inconclusive; · = not tested or not shown; + = active, no number. The list is not random: actives were taken first. Their share in the collection is about 21%. Unless noted, calls follow the shape of the full dose curve.
SMILES,Pf growth 48h,SARS PLP yeast,Cycloheximide cs,Pf growth 96h,NS1 function inh,Shiga toxin inh
Cc1ccc(C)c(OCCC(=O)OCC(=O)Nc2cccc(S(=O)(=O)N3CCCC3)c2)c1,–,–,·,–,·,·
COc1ccccc1NS(=O)(=O)c1cccc(C(=O)N/N=C/c2ccc3c(c2)OCCO3)c1,–,–,28,–,–,53
Cc1c(C)n(Cc2ccccc2)c2ccc(C(=O)OCCCN(C)C)cc12,?,–,–,4.15µM,–,–
Cc1ccc(C)c(N(C)C(=O)c2cc3c(=O)[nH]c4ccc(C)cc4c3s2)c1,10µM,–,–,?,–,–
Cc1cc(C(=O)CS(=O)(=O)c2ccccc2)cc(C)c1OC(=O)N(C)C,?,–,25,?,·,62
CCOC(=O)/C(=N/O)C1=NC(C)(C)Cc2cc(C)c(C)cc21,–,–,–,–,–,–
CCOc1ccc(S(=O)(=O)N2CCCCC2)cc1NC(=O)CN1C(=O)NC(C)(C2CC2)C1=O (stereo not drawn),?,–,·,–,·,·
CCCCCCC(=O)Nc1nc(C)c(-c2csc(Nc3ccccc3OC)n2)s1,?,–,–,3.7µM,–,–
Cn1cc(/C=C(\NC(=O)c2ccccc2Cl)C(=O)NCCCN2CCOCC2)c2ccccc21,?,–,–,10µM,–,–
COC(=O)c1cccc(NC(=O)c2cnoc2C)c1,–,–,27.6,–,–,52.0
COCCn1c(N)c(C(=O)NS(=O)(=O)c2ccc(C)cc2)c(=O)[nH]c1=O,?,–,–,?,·,–
CC1CCCN(C(=O)C(C)Sc2nc(-c3ccccc3)cc(C(F)(F)F)n2)C1 (stereo not drawn),2.62µM,–,–,·,–,–
COC(=O)c1sc(N)c(C(=O)OC)c1Cn1ncc(Cl)c(Cl)c1=O,13.1µM,–,–,8.28µM,–,–
CCOC(=O)N1CCC(NC(=O)c2ccc3c(c2)sc2nc(-c4cccc(OC)c4)cn23)CC1,7.38µM,–,–,–,?,–
CCCCn1cnc2c(c1=O)c1nc3ccccc3nc1n2Cc1ccc2c(c1)OCO2,?,–,–,?,–,–
COC(C[C@@H](O)CC(=O)[C@H](C)OCc1ccccc1)OC,–,–,–,–,?,–
O=C(OCc1cnc(Cl)s1)c1ccccc1Cl,–,–,16,–,–,–
O=C(O)CC(CC(=O)O)C(=O)O,·,·,·,·,–,·
Cc1cccc(C(=O)Nc2ccc(C(=O)N/N=C/c3ccc(C)o3)cc2)c1,?,–,–,?,–,–
CN1C2CCC1/C(=C/c1ccccn1)C(=O)/C2=C\c1ccccn1,0.66µM,–,–,0.47µM,–,–
CCC(C)(C)NC(=O)C(c1ccc(OC)cc1)N(C(=O)CCC(=O)Nc1cc(C)on1)c1ccc(F)cc1 (stereo not drawn),?,–,–,–,–,–
S=C(NCc1cccnc1)Nc1cc(Cl)cc(Cl)c1,2.94µM,–,–,?,–,–
Cc1[nH]c2ccccc2c1/C=N/NC(=O)Nc1ccccc1,–,–,28,–,·,+
COc1ccc(C(=O)COC(=O)CNC(=O)c2ccccc2)cc1F,?,–,·,?,·,·
CC(CCn1cccn1)NC(=O)c1cc(COc2ccc(F)cc2Cl)on1 (stereo not drawn),–,–,–,10.4µM,–,–
SMILES,Pf growth 48h,SARS PLP yeast,Cycloheximide cs,Pf growth 96h,NS1 function inh,Shiga toxin inh
O=C(OCn1nnc2ccccc2c1=O)c1cccc(S(=O)(=O)N2CCOCC2)c1,?,–,·,–,·,·
CCOC(=O)c1nn(-c2ccc(C)cc2)cc1O,·,–,54.9,–,–,76.2
Cc1ccc(Oc2ccc(NS(=O)(=O)c3cccc(C(=O)O)c3)cc2)cc1,·,–,·,·,·,·
O=C(NCCc1ccccc1)c1cccc2c1C(=O)N(C1CCCCC1)C2,?,–,–,?,–,–
COc1ccccc1NC(=O)Cn1nc(-c2ccc(Cl)cc2)c2ccccc2c1=O,·,–,16,?,–,–
CCCC(C)C(=O)OCC(=O)NCc1ccc(OC)c(OC)c1 (stereo not drawn),–,–,–,–,·,–
O=C(N/N=C/c1c[nH]c2ccccc12)c1cccc([N+](=O)[O-])c1,–,–,26.4,?,–,–
CCCNC(=O)C1CCN(S(=O)(=O)c2c(C)noc2/C=C\c2ccc(OC)cc2)CC1,·,–,–,?,–,–
C=CCn1c(SCC(=O)c2c(N)n(C3CC3)c(=O)[nH]c2=O)nnc1-c1ccccc1OC,?,–,·,12µM,·,·
COc1ccc(Br)cc1[C@H]1[C@H]2C=CC[C@@H](C)[C@@H]2C(=O)N1Cc1ccccc1,?,–,–,?,–,–
Cn1ccnc1C(=O)c1cccc(Br)c1,–,–,16.5,–,–,39.5
CCN(C(=O)c1cc2c(=O)n3cccc(C)c3nc2s1)C1CCCCC1,–,–,–,–,–,–
O=C1CN(C(=O)COC(=O)c2ccc(Cl)c(S(=O)(=O)N3CCCCC3)c2)c2ccccc2N1,·,–,·,·,·,·
Cc1ccc(C(=O)/C=C/C(=O)O)cc1,–,–,–,?,–,–
Cc1cc(C)nc(SCc2ccc3nonc3c2)n1,?,·,–,?,–,–
COc1ccc(C2Nc3ccccc3C(=O)N2c2ccc(C)cc2)cc1Cn1nc(C)c([N+](=O)[O-])c1C (stereo not drawn),?,–,47,?,–,–
Cc1c(NC(=O)COC(=O)c2ccc(F)c(S(=O)(=O)N3CCOCC3)c2)c(=O)n(-c2ccccc2)n1C,–,–,–,–,–,–
